Our source for the Potency values is ChEMBL document CHEMBL1201862, “PubChem BioAssay data set” (2004).

Out of some 310,000 compounds screened, about 11,000 (3.5%) were called active. Inconclusive results (about 4%) are left out. The calls are words filed in the database; no cut-off is given here. Shown is part of a subset that was picked to be rich in actives.

This test deals with T1, 4'-phosphopantetheinyl transferase ffp (Bacillus subtilis) (UniProt Q9F4F7).
T1 sequence (whole entry): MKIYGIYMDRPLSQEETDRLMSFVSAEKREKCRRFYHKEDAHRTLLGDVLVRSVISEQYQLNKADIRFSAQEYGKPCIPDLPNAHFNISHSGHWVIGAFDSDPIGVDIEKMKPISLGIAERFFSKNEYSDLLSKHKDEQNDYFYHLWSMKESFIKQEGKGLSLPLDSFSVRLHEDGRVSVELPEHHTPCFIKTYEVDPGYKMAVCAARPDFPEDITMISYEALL
Nature of the test: qHTS Assay for Inhibitors of Bacillus subtilis Sfp phosphopantetheinyl transferase (PPTase). It is filed as functional. Background: In qHTS, concentration-response curves come from the screen itself.
For `Cl[Te]1(Cl)OCCO1`, the Potency is 158 nM (active).
